Most compounds without a hit are left out; they make up all but 5.3% or so of the library.
TDP1 inh: qHTS Assay for Inhibitors of Tyrosyl-DNA Phosphodiesterase (TDP1). recombinant TDP1, AlphaScreen DNA substrate cleavage. 0.28% of 350,000 active. Potency, µM (titrated, usually from 130 µM), for the others: top-dose activity change, negative = inhibition, most hits filed as inhibitors. Tyrosyl-DNA phosphodiesterase 1 (Homo sapiens), Q9NUW8. AID 485290, 2010; further: potency means the concentration at half of the fitted maximal effect; on the % scale 0 is the no-effect control and ±100 the full control effect; nearly all actives have a fitted effect of over 40% in size
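Here, a 5' biotin and 3' phosphotyrosine-FITC DNA oligonucleotide reports Tdp1 activity: intact substrate bridges AlphaScreen beads, while cleavage leaves a 3' phosphate and drops signal. All incubations at room temperature.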
JMJD2A Tudor inh: qHTS Assay for Inhibitors of JMJD2A-Tudor Domain; 4.4% of 390,000 active; Potency, µM (titrated, usually from 114 µM), for inactives: at the top dose activity change, negative = inhibition, hits mostly inhibitors; Lysine-specific demethylase 4A (Homo sapiens), O75164; AlphaScreen JMJD2A-Tudor / H3K4me3 peptide binding; further: potency means the concentration at half of the fitted maximal effect; on the % scale 0 is the no-effect control and ±100 the full control effect; nearly all actives have a fitted effect of over 50% in size
Target sequence (O75164 whole entry, looked up, the tested form may be a part): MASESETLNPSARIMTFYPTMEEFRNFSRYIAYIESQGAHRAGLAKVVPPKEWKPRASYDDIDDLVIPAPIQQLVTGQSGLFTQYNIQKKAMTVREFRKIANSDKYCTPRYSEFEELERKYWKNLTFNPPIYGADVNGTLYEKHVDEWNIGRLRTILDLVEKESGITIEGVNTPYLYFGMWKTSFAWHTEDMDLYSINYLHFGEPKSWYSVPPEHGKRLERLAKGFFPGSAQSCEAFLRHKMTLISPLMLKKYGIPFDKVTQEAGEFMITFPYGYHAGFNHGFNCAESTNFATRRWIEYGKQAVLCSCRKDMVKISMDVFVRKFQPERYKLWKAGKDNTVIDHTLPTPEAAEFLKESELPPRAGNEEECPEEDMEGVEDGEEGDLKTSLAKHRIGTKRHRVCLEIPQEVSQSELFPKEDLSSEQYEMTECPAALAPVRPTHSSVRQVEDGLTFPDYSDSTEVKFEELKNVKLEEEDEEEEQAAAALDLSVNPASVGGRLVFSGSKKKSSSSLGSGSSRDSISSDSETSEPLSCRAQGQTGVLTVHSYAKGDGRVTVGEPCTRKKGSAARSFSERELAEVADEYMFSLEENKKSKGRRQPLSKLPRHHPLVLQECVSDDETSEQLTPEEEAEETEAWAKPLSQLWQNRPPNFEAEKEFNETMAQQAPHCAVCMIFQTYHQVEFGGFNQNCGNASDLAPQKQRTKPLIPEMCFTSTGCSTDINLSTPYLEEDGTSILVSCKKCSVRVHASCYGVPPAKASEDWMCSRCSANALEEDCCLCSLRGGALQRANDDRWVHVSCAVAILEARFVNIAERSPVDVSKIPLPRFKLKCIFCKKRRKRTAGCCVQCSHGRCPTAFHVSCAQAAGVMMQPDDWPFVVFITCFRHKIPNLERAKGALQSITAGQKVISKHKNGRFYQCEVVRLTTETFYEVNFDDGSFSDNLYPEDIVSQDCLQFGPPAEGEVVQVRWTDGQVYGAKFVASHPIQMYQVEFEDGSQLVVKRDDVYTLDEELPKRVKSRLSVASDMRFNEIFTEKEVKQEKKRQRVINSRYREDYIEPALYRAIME
HP1b chromo inh: HTS for Inhibitors of HP1-beta Chromodomain Interactions with Methylated Histone Tails | AlphaScreen HP1-beta / biotin-H3K9me3 peptide binding | Potency, µM (titrated, usually from 114 µM), for inactives: at the top dose activity change, negative = inhibition, most hits filed as inhibitors | AID 540317, 2011 | Chromobox protein homolog 1 (Homo sapiens), P83916 | 0.56% of 390,000 active; further: potency means the concentration at half of the fitted maximal effect; nearly all actives have a fitted effect of over 70% in size
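HP1-beta protein (50 nM final) preincubated 30 min at room temperature with biotinylated H3(1-18)K9me3 peptide (50 nM) in PBS pH 7.4, 0.01% Tween-20, then compound added for 30 min. AlphaScreen streptavidin donor/nickel chelate acceptor beads (10 ug/mL final), 30 min dark, luminescence read.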
BAZ2B block: qHTS Assay for Inhibitors of BAZ2B; Bromodomain adjacent to zinc finger domain protein 2B (Homo sapiens), Q9UIF8; AlphaScreen BAZ2B-H3K14Ac peptide displacement; Potency, µM (series often up to 114 µM), for the others: at the highest dose activity change, negative = inhibition, most hits filed as inhibitors; 4.4% of 360,000 active; further: potency means the concentration at half of the fitted maximal effect; on the % scale 0 is the no-effect control and ±100 the full control effect; nearly all actives have a fitted effect of over 60% in size
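AlphaScreen luminescence quantifies BAZ2B engagement of H3K14Ac peptide; the protein and biotinylated peptide are both at 50 nM final, buffer PBS pH 7.4 with 0.01% Tween-20, all steps at room temperature.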
CtBP-E1A blk: qHTS Assay for Inhibitors of the CtBP/E1A Interaction; CtBP / adenovirus E1A interaction (AlphaScreen); AlphaScreen GST-E1A/His-CtBP binding, 1536-well; active compounds read low; activity change, % (test concentration not listed); 0.49% of 340,000 active; AID 651724, 2012; in the data active means activity change below about -65%; inconclusive means mostly about -30% to -63%; further: on the % scale 0 is the no-effect control and ±100 the full control effect
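AlphaScreen with 125 nM GST-E1A and 125 nM His-CtBP (5X stocks) in Tris pH 8.0, 300 mM NaCl, BSA, Tween 20, TCEP. Compounds preincubated 2 h at 37 deg C, then glutathione donor/nickel acceptor beads added for 1 h at 37 deg C in dark.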
Six1-Eya2 inh: qHTS Assay for Inhibitors of the Six1/Eya2 Interaction; Homeobox protein SIX1 (Homo sapiens) + Protein phosphatase EYA2 (Homo sapiens), …; AlphaScreen GST-Six1/His-Eya2 binding, biochemical; active compounds read low; activity change, % (concentration not given with the values); 0.56% of 360,000 active; AID 651725, 2012; in the data active means activity change below about -65%; inconclusive means mostly about -30% to -63%; further: on the % scale 0 is the no-effect control and ±100 the full control effect
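Six1/Eya2 binding was read as AlphaScreen signal after compounds were pinned into GST-Six1 plus His-tagged Eya2 (5X stock 250/500 nM) in pH 8.0 Tris/NaCl/TCEP buffer, beads added, then incubated 1 h, 37 C, dark.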
* hit, by the source's call; ? = inconclusive; nt = no result shown; [ ] = dose if it differs, or a comment. Unless noted, the call rests on the fitted dose curve; in most records, active means well fitted inhibition curve with a large enough effect; inconclusive means small, poorly fitted or top-dose-only effect; inactive means no such curve, though single readings can be large or run the other way.

SMILES	TDP1 inh	JMJD2A Tudor inh	HP1b chromo inh	BAZ2B block	CtBP-E1A blk	Six1-Eya2 inh
COc1cccc(N2CCN(C(=O)C3CCN(S(=O)(=O)c4c(C)noc4/C=C/c4ccccc4F)CC3)CC2)c1	4.1%	-30.0%	10.2%[57 µM]	-5.7%	nt	nt
COc1ccc(CCC(=O)NCc2nc3cccnc3n2Cc2cccc(OC)c2)cc1	3.3%	-7.1%	13.9%[57 µM]	-3.3%	nt	nt
Cn1c(SCc2ccc(F)cc2)nnc1-c1ccccn1	7.7%	?	29.8%	50.1µM*	2.2	-10.9
Cc1ccc(-c2cnc(SCC(=O)N3CCCc4ccccc43)n2C)cc1	6.8%	?	?	28.2µM*	?	-26.9
CCOc1ccccc1N1CCN(CC(=O)Nc2nnc(CC)s2)CC1	0.0%	-8.2%	33.0%	36.3%	-2.9	1.4
CCCn1c2ccccc2c2nnc(SCCN3CCOCC3)nc21	4.8%	-24.0%	36.8%	-19.9%	-3.9	-3.4
CCOc1c(OC(C)=O)ccc(/C=C2\N=C(SCC)SC2=O)c1[N+](=O)[O-]	1.9%	79.4µM*	14.1µM*	44.7µM*	3.6	-0.3
COc1ccccc1C(=O)COC(=O)c1cc(=O)[nH]c2ccccc12	-7.4%[0.505 µM]	-7.5%	32.7%	3.3%	4.7	-6.4
COCCNCC(=O)N1CCCCCC1	-2.6%	3.55µM*	-29.5%	50.1µM*	0.8	1.7
O=C(CNCCC1=CCCCC1)Nc1ccc(N2CCCCCC2)cc1	9.2%	20µM*	15.8µM*	12.6µM*	?	?
CCSC1=N/C(=C\c2ccc(C)s2)C(=O)S1	5.3%	-5.5%	25.2%	-30.3%	-3.9	-7.8
CCCCCCCC/C=C\CCCCCCCC(=O)NCCc1ccc(O)c(O)c1	11.8%[56.1 µM]	35.5µM*	-12.1%	-8.3%	-8.6	-2.5
O=C1Nc2ccccc2C1Cc1ccccn1 (stereo not drawn)	2.5%	89.1µM*	0.5%	?	-4.2	-16.9
COc1cccc(C(=O)CSc2nnc(CNS(=O)(=O)c3ccc(C)cc3)n2C)c1	-4.2%	20µM*	?	-3.3%	-1.6	-1.0
CCc1cc(-c2n[nH]c(=S)n2N)n(C)n1	9.8%	8.91µM*	?	79.4µM*	0.0	22.0
CC1CCCCN1C(=O)Cn1c(=O)n(-c2ccc(Cl)cc2)c(=O)c2c3c(sc21)CCC3 (stereo not drawn)	2.7%	-20.1%	12.5%	-5.7%	nt	nt
CC(C)CCNC(=O)Cc1ccc(Nc2nc(=S)[nH]c3ccccc23)cc1	0.0%	-19.8%	5.5%	-15.7%	19.4	-85.8*
COCCCNC(=S)NNC(=S)NCCCOC	-1.3%	12.6µM*	-25.5%	-17.0%	-19.8	-12.6
COCCCN1C(=O)C(=O)/C(=C(/O)c2ccc(OC(C)C)cc2)C1c1ccc(O)c(OC)c1 (stereo not drawn)	-8.2%	50.1µM*	-7.4%	6.9%	2.1	8.2
COCCCNc1ccn2nc(-c3ccc(OCc4ccccc4)cc3)cc2n1	nt	nt	nt	nt	-7.7	-6.9
C=CCOc1ccc2ccccc2c1CNn1c(C)n[nH]c1=S	nt	?	26.8%	40.9%	nt	-2.4
CNc1ccc(/C=C(\CCC(=O)O)c2nc3ccccc3s2)cc1[N+](=O)[O-]	-8.5%	-17.4%	28.6%	44.7µM*	-21.7	?
Cc1ccc(NC(=O)Nc2nnc(N(CC(C)C)CC(C)C)s2)cc1Cl	2.9%	-9.9%	29.6%	-1.1%	nt	nt
Cn1cc(-c2cc3n(n2)CCC(=O)N3CCCC(=O)NCc2ccccc2)c2ccccc21	4.1%	-14.1%	14.6%[57 µM]	-9.3%	nt	nt
CCc1cccc(C)c1NC(=O)CN1C(=O)C2(SCC(=O)N2c2cccc(F)c2)c2ccccc21 (stereo not drawn)	4.2%	-21.7%	54.2%	-2.0%[57.1 µM]	nt	nt

Bioassay records (PubChem)
